In PubChem BioAssay AID1159580 (chemical genetic matrix, 2015):
Several values for one entry are separate records, joined by “and”; a condition that tells them apart may be missing. Identical values can stand only once. About 2,000 (36%) of roughly 5,500 compounds were called active. Roughly 18% stayed inconclusive and do not appear here. Cut-off read from the data, not from the text of the source: active = normalized growth mostly below about 0.91 (no sharp cut-off); inconclusive = no clear call, values can overlap the other calls; inactive = mostly above about 0.92. This is one part of the list.

Experiment: chemical genetic growth profiling, strain panel (AID 1159580);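 note: tested at 20 µM; growth read once vehicle control cultures reached saturation at 30 °C; 1 = growth at the plate median or of vehicle wells; lower values mean less growth of the strain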
Details: S. cerevisiae deletion strains, growth OD

Measured: normalized growth

NNc1nncc2ccccc12
inactive: locus YAL013W, strain DEP1, hits give low values 1.01 | locus YAL021C, strain ccr4, hits give low values 0.991 | locus YAL026C, strain drs2, hits give low values 0.973 | locus YAL030W, strain snc1, hits give low values 1 | locus YAL040C, strain CLN3, hits give low values 0.995 | locus YBL061C, strain skt5, hits give low values 0.993 | locus YBR009C, strain hhf1, hits give low values 0.983 | locus YBR021W, strain FUR4, hits give low values 0.973 | locus YBR023C, strain chs3, hits give low values 0.986 | locus YBR171W, strain sec66, hits give low values 0.997 | locus YBR229C, strain ROT2, hits give low values 1.01 | locus YBR231C, strain swc5, hits give low values 0.981 | locus YBR279W, strain paf1, hits give low values 0.996 | locus YCL011C, strain gbp2, hits give low values 0.973 | locus YCL016C, strain dcc1, hits give low values 0.969 | locus YCL029C, strain bik1, hits give low values 1 | locus YCL061C, strain MRC1 (second series), hits give low values 1 | locus YCL061C, strain MRC1, hits give low values 0.988 | locus YCL069W, strain vba3, hits give low values 1 | locus YCR088W, strain abp1, hits give low values 0.999 | locus YDL005C, strain med2, hits give low values 0.992 | locus YDL035C, strain GPR1, hits give low values 1.02 | locus YDL040C, strain nat1, hits give low values 1.01 | locus YDL074C, strain BRE1, hits give low values 0.997 | locus YDL101C, strain DUN1, hits give low values 1 | locus YDL134C, strain PPH21, hits give low values 1.01 | locus YDL185W, strain tfp1, hits give low values 0.999 | locus YDL192W, strain arf1, hits give low values 0.999 | locus YDR001C, strain nth1, hits give low values 0.997 | locus YDR069C, strain doa4, hits give low values 1.02 | locus YDR101C, strain arx1, hits give low values 1.01 | locus YDR137W, strain rgp1, hits give low values 1.02 | locus YDR150W, strain NUM1, hits give low values 1 | locus YDR159W, strain sac3, hits give low values 1.03 | locus YDR162C, strain NBP2, hits give low values 1.01 | locus YDR195W, strain ref2 1.06 | locus YDR297W, strain sur2, hits give low values 1.02 | locus YDR318W, strain mcm21, hits give low values 0.984 | locus YDR334W, strain swr1, hits give low values 0.986 | locus YDR335W, strain msn5, hits give low values 1.02 | locus YDR363W, strain ESC2, hits give low values 0.997 | locus YDR388W, hits give low values 0.993 | locus YDR392W, strain spt3, hits give low values 0.878 | locus YDR502C, strain sam2, hits give low values 0.986 | locus YEL003W, strain gim4, hits give low values 0.989 | locus YEL037C, strain rad23, hits give low values 1 | locus YEL061C, strain CIN8 (second series), hits give low values 1 | locus YEL061C, strain CIN8, hits give low values 1 | locus YER002W, strain NOP16, hits give low values 0.995 | locus YER015W, strain faa2, hits give low values 0.978 | locus YER016W, strain bim1, hits give low values 1 | locus YER110C, hits give low values 0.993 | locus YER111C, strain swi4, hits give low values 0.986 | locus YER155C, strain BEM2 (second series), hits give low values 0.947 | locus YER155C, strain BEM2, hits give low values 1.02 | locus YER167W, strain BCK2, hits give low values 1.01 | locus YFR010W, strain ubp6, hits give low values 0.985 | locus YGL078C, strain dbp3, hits give low values 0.999 | locus YGL086W, strain mad1, hits give low values 0.996 | locus YGL167C, strain pmr1, hits give low values 0.995 | locus YGL173C, strain kem1, hits give low values 0.99 | locus YGL227W, strain vid30, hits give low values 0.999 | locus YGL240W, strain doc1, hits give low values 1 | locus YGL248W, strain PDE1, hits give low values 0.99 | locus YGL253W, strain hxk2, hits give low values 1.01 | locus YGR135W, strain pre9, hits give low values 0.96 | locus YGR252W, strain gcn5, hits give low values 0.941 | locus YHR013C, strain ard1, hits give low values 0.986 | locus YHR027C, strain rpn1, hits give low values 1 | locus YHR030C, strain SLT2, hits give low values 1 and 1.02 | locus YHR079C, strain IRE1 (second series), hits give low values 0.993 | locus YHR079C, strain IRE1, hits give low values 1.01 | locus YHR094C, strain hxt1, hits give low values 0.997 | locus YHR129C, strain ARP1, hits give low values 0.997 | locus YHR142W, strain chs7, hits give low values 0.997 | locus YHR200W, strain rpn10, hits give low values 0.997 | locus YIL066C, strain RNR3, hits give low values 1 | locus YIL073C, strain SPO22, hits give low values 0.992 | locus YIL125W, strain kgd1, hits give low values 1.01 | locus YIR030C, strain dcg1, hits give low values 0.996 | locus YJL092W, strain hpr5, hits give low values 0.988 | locus YJL095W, strain BCK1 (second series), hits give low values 0.999 | locus YJL095W, strain BCK1, hits give low values 0.971 and 0.995 | locus YJL115W, strain asf1, hits give low values 0.996 | locus YJL129C, strain trk1, hits give low values 0.994 | locus YJL134W, strain LCB3, hits give low values 1 | locus YJL154C, strain vps35, hits give low values 0.998 | locus YJL164C, strain tpk1, hits give low values 0.993 | locus YJL166W, strain qcr8, hits give low values 1 | locus YJL168C, strain set2, hits give low values 0.989 | locus YJL187C, strain SWE1 (second series), hits give low values 1 | locus YJL187C, strain SWE1, hits give low values 1.01 | locus YJR043C, strain POL32, hits give low values 1
